Measurements taken from the supplement of paper PMC13380429.
Where a name gives a salt, the structure may show the parent alone.

Test system: Vero E6 infected with SARS-CoV-2
Test: inhibition of SARS-CoV-2 cytopathic effect; higher = more antiviral protection, active = above 15
Settings: 48 h

Measured: inhibition of SARS-CoV-2 cytopathic effect

NC1CCN(c2nc3c(cc2F)c(=O)c(C(=O)O)cn3-c2ccc(F)cc2F)C1 (stereo not given) [tosufloxacin]
inactive: 1 nM -2.93% | 8.33 nM 0.34% | 100 nM -3.49% | 833.33 nM -3.32% | 10000 nM -0.08%

NC(=O)N1CCC(CC(=O)N2CCC([C@H]3c4ncc(Br)cc4CCc4cc(Cl)cc(Br)c43)CC2)CC1 [lonafarnib]
inactive: 1 nM -0.44% | 8.33 nM 0.33% | 100 nM 1.55% | 833.33 nM 11.2% | 10000 nM 12.3%

CCSC(=N)N [EIT-hydrobromide]
inactive: 1 nM 0.03% | 8.33 nM -1.2% | 100 nM -0.94% | 833.33 nM -0.69% | 10000 nM -1.4%

CNC[C@H](O)[C@@H](O)[C@H](O)[C@H](O)CO [meglumine]
inactive: 1 nM -10% | 8.33 nM -10.3% | 100 nM -6.44% | 833.33 nM -11.4% | 10000 nM -10.1%

Cc1cccc(Oc2nc3c(C)cccn3c(=O)c2/C=C(\C#N)c2nc3ccccc3s2)c1
inactive: 1 nM -0.1% | 8.33 nM 1.16% | 100 nM 0.8% | 833.33 nM 3.43% | 10000 nM 0.62%

CC(C)C[C@@H](C(=O)N[C@H](C(=O)OC1CCCC1)c1ccccc1)[C@H](O)C(=O)NO [tosedostat]
inactive: 1 nM 3.34% | 8.33 nM 6.05% | 100 nM -1.49% | 833.33 nM 3.93% | 10000 nM 4.94%

[O-][S+](c1ccccc1)c1ccc2nnnn2n1 (stereo not given)
inactive: 1 nM 2.27% | 8.33 nM 2.68% | 100 nM 0.02% | 833.33 nM 1.7% | 10000 nM 14%

CCC(Cc1c(I)cc(I)c(N)c1I)C(=O)O (stereo not given) [iopanic-acid]
inactive: 1 nM 2.78% | 8.33 nM 2.89% | 100 nM 1.6% | 833.33 nM 0.47% | 10000 nM 2.12%

NC(=O)c1cccnc1 [nicotinamide]
inactive: 1 nM -0.85% | 8.33 nM 1.53% | 100 nM -1.16% | 833.33 nM 2.49% | 10000 nM 7.29%

Cc1cc(C#N)cc(C)c1Oc1nc(Nc2ccc(C#N)cc2)nc(N)c1Br [etravirine]
inactive: 1 nM -0.95% | 8.33 nM -0.81% | 100 nM -2.15% | 833.33 nM -5.24% | 10000 nM -2.04%

Cc1ccc(-c2ncc[nH]2)cc1NC(=O)c1ccc(OCc2ccccn2)cc1
inactive: 1 nM -1.02% | 8.33 nM -0.95% | 100 nM -2.09% | 833.33 nM -4.18% | 10000 nM -4.54%

C/C(=C\C(N)C(=O)O)CP(=O)(O)O (stereo not given)
inactive: 1 nM -2.33% | 8.33 nM -2.58% | 100 nM 0.17% | 833.33 nM 5.33% | 10000 nM -3.57%

CCOC(=O)c1cncn1[C@H](C)c1ccccc1 [etomidate]
inactive: 1 nM 0.18% | 8.33 nM -0.71% | 100 nM -2.47% | 833.33 nM 1.97% | 10000 nM 0.06%

Oc1ccc(C2CNCCc3c2cc(O)c(O)c3Cl)cc1 (stereo not given) [fenoldopam]
inactive: 1 nM 5.49% | 8.33 nM 1.3% | 100 nM 4.35% | 833.33 nM 0.98% | 10000 nM -5.61%

CN(C)N(C)C(=O)[C@@]1(Cc2ccccc2)CCCN(C(=O)[C@@H](Cc2c[nH]c3ccccc23)NC(=O)C(C)(C)N)C1 [anamorelin]
inactive: 1 nM -0.24% | 8.33 nM -1% | 100 nM 9.14% | 833.33 nM -2.12% | 10000 nM -0.05%

CC(O)CC(=O)O (stereo not drawn) [beta-hydroxybutyrate]
inactive: 1 nM 7.02% | 8.33 nM 2.5% | 100 nM -2.77% | 833.33 nM -2.16% | 10000 nM -1.85%

Cc1cc(Nc2nc(N[C@@H](C)c3ncc(F)cn3)ncc2Cl)[nH]n1
inactive: 1 nM -1.19% | 8.33 nM -0.46% | 100 nM -0.68% | 833.33 nM 0.25% | 10000 nM 0.25%

O=c1ccc2ccccc2o1 [coumarin]
inactive: 1 nM -0.97% | 8.33 nM -0.94% | 100 nM -1.66% | 833.33 nM 1.9% | 10000 nM -0.9%

CC(C(=O)O)c1ccc(N2Cc3ccccc3C2=O)cc1 (stereo not given) [indoprofen]
inactive: 1 nM 0.91% | 8.33 nM 0.93% | 100 nM 0.86% | 833.33 nM 1.21% | 10000 nM 0.49%

NC[C@H]1O[C@H](O[C@H]2[C@H](O)[C@@H](O[C@H]3O[C@H](CO)[C@@H](O)[C@H](N)[C@H]3O)[C@H](N)C[C@@H]2N)[C@H](N)C[C@@H]1O [tobramycin]
inactive: 1 nM -1.08% | 8.33 nM 1.78% | 100 nM -0.88% | 833.33 nM 0.11% | 10000 nM 0.19%

CCCCCCCC/C=C/CCCCCCCC(=O)OC[C@H]1O[C@@H](n2ccc(N)nc2=O)C(F)(F)[C@@H]1O [gemcitabine-elaidate]
inactive: 1 nM -0.31% | 8.33 nM -0.77% | 100 nM -1.9% | 833.33 nM 0.35% | 10000 nM 3%
